# Assay outcomes (PubChem BioAssay)
# JMJD2A Tudor: qHTS Assay for Inhibitors of JMJD2A-Tudor Domain; Lysine-specific demethylase 4A (Homo sapiens), O75164; AlphaScreen JMJD2A-Tudor / H3K4me3 peptide binding; Potency, µM (top dose mostly 114 µM), for the others: top-dose activity change, negative = inhibition, hits mostly inhibitors; 390,000 tested, 4.4% active; note: % is set by controls: 0 for no effect and ±100 for the full control effect; nearly all actives have a fitted effect of over 50% in size
# L3MBTL1 inh: qHTS Assay for the Inhibitors of L3MBTL1 | Lethal(3)malignant brain tumor-like protein 1 (Homo sapiens), Q9Y468 | AlphaScreen L3MBTL1–H3K9me1 peptide binding | Potency, µM (top dose mostly 57.1 µM), inactives show at the top dose activity, negative = inhibition, most hits filed as inhibitors | 230,000 tested, 0.66% active; note: % is set by controls: 0 for no effect and ±100 for the full control effect; nearly all actives have a fitted effect of over 60% in size
#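 Displacement of a biotinylated histone H3(1-15) peptide monomethylated at Lys9 (75 nM) from L3MBTL1 (50 nM) was measured by AlphaScreen after a 30 min room-temperature compound incubation; cefsulodin titration served as intraplate control.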
# G9a inh: qHTS Assay for Inhibitors of Histone Lysine Methyltransferase G9a; Histone-lysine N-methyltransferase EHMT2 (Homo sapiens), Q96KQ7; 350,000 tested, 8.8% active; AID 504332, 2011; G9a H3K9 monomethylation, AlphaScreen, 2 h; Potency, µM (doses to about 102 µM), for inactives: at the highest dose activity, negative = inhibition, actives largely listed as inhibitors; note: % is set by controls: 0 for no effect and ±100 for the full control effect; nearly all actives have a fitted effect of over 75% in size
# Target sequence (Q96KQ7 913-1193 limits assumed): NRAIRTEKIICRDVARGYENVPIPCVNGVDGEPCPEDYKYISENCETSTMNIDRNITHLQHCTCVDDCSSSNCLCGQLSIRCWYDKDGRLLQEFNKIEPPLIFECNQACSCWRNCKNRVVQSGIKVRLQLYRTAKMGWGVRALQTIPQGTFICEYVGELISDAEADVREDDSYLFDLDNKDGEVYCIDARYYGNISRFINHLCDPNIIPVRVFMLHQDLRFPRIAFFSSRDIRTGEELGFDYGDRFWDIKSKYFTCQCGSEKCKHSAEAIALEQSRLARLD
#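 G9a (20 nM) was preincubated 15 min with compound, then reacted 2 h at room temperature with 500 nM biotin-H3K9 peptide and 20 µM SAM. Monomethyl-H3K9 detected by AlphaScreen using anti-H3K9me1 antibody.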
# BAZ2B block: qHTS Assay for Inhibitors of BAZ2B. Potency, µM (doses to about 114 µM), for the others: at the top dose activity change, negative = inhibition, hits mostly inhibitors. 360,000 tested, 4.4% active. AlphaScreen BAZ2B-H3K14Ac peptide displacement. AID 504333, 2011. Bromodomain adjacent to zinc finger domain protein 2B (Homo sapiens), Q9UIF8; note: % is set by controls: 0 for no effect and ±100 for the full control effect; nearly all actives have a fitted effect of over 60% in size
#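 AlphaScreen displacement: compounds (up to 110uM) incubated 30 min at room temperature with a preformed 50 nM BAZ2B/50 nM biotinylated H3K14Ac peptide complex in PBS pH 7.4 with Tween-20. Donor and acceptor beads at 10 ug/mL final added, 20 min light-protected before reading.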
# HP1b chromo inh: HTS for Inhibitors of HP1-beta Chromodomain Interactions with Methylated Histone Tails; Chromobox protein homolog 1 (Homo sapiens), P83916; AlphaScreen HP1-beta / biotin-H3K9me3 peptide binding; Potency, µM (titrated, usually from 114 µM), inactives show at the top dose activity change, negative = inhibition, most hits filed as inhibitors; 390,000 tested, 0.56% active; AID 540317, 2011; note: nearly all actives have a fitted effect of over 70% in size
# Target sequence (P83916 whole entry, looked up): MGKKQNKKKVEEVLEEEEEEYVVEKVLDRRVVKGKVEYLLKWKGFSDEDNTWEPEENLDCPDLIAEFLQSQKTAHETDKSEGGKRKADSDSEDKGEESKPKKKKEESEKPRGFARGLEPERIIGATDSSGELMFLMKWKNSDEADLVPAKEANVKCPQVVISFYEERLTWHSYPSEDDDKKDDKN
#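 AlphaScreen: HP1-beta (50 nM) preformed 30 min with biotin-H3(1-18)K9me3 peptide (50 nM) in PBS pH 7.4, 0.01% Tween-20. Compound added for 30 min at RT, then streptavidin donor/nickel chelate acceptor beads (10 ug/mL) for 30 min.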
# Sfp inh: qHTS Assay for Inhibitors of Bacillus subtilis Sfp phosphopantetheinyl transferase (PPTase). Potency, µM, without a hit: largest response in the series, negative = inhibition, hits mostly inhibitors. Biochemical Sfp PPTase activity, qHTS. 310,000 tested, 3.5% active. 4'-phosphopantetheinyl transferase ffp (Bacillus subtilis), Q9F4F7;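 note: the enzyme is Sfp with the accession as filed and its product quenches rhodamine fluorescence; 0% = enzyme reaction without inhibitor and -100% = no enzyme wells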
#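 Buffer: 50 mM Hepes-Na pH 7.6, 10 mM MgCl2, 0.01% Nonidet P-40, 0.01% BSA. Enzyme 15 nM, pre-exposed to compound 15 min; substrates then added and fluorescence change tracked over 30 min.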
# * hit, by the source's call; u = inconclusive; x = not tested or not shown; [ ] = remark or other dose. This is a sample that favours compounds with a hit; in the whole collection about 12% have one here. Calls come from the whole dose curve; as a rule, active = well fitted curve in the direction sought with a large enough effect; inconclusive = small, poorly fitted or top-dose-only effect, or another doubt; inactive = no such curve, though single readings can be large; an effect the other way counts as inactive or inconclusive. Potency is the fitted concentration of half-maximal effect.
SMILES,JMJD2A Tudor,L3MBTL1 inh,G9a inh,BAZ2B block,HP1b chromo inh,Sfp inh
Nc1nc2c(F)c(F)c(F)cc2s1,-13.6%,3.2%,17.8µM*,-1.9%,3.2%,u
Cc1[nH][nH]c(=O)c1C(c1ccc(-c2cccc(Cl)c2)o1)c1c(C)[nH][nH]c1=O,44.7µM*,x,x,39.8µM*,u,44.7µM*
Cc1ccc(OCC(=O)N/N=C\c2ccc(-c3cccc(C(=O)O)c3)o2)c(C)c1,-35.7%,5.62µM*,35.5µM*,u,-2.3%,u
COc1cccc(CN2CCNC(=O)C2CC(=O)N(C)C2CCCCC2)c1 (configuration not stated),-13.6%,x,50.1µM*,-19.9%,31.5%,10.8%
CCOc1ccc(S(=O)(=O)N2CCN(C(=O)CN3C(=O)NC4(CCCC4)C3=O)CC2)cc1,-1.4%,8.2%,31.6µM*,0.4%,35.0%,x
O=C(O)c1cccc(C(=O)O)n1,x,11.9%,u,-2.7%,x,3.98µM*
OC1(c2ccc(F)cc2)CN(c2ccccc2)C2=[N+]1CCS2 (configuration not stated),u,-12.5%,u,u,15.4%,-10.0%
O=C(O)c1ccc2nc(-c3ccccc3)sc2c1,-26.0%,6.9%,11.0%[59 µM],8.2%,15.9%,24.4%
Cc1cc(-c2ccccc2)cc(=O)[nH]1,-2.8%,x,x,x,40.9%,x
Cc1ccc(-c2noc(-c3ccccc3C(=O)NCc3ccco3)n2)cc1,-8.4%,3.7%,5.6%,-15.4%,18.3%,5.5%
CCOc1ccc(CCNC(=O)C2CC(C)=CCC2C(=O)O)cc1OCC (configuration not stated),25.1µM*,x,22.4µM*,50.1µM*,u,7.5%
CC(=O)NC(=S)Nc1sc2c(c1C#N)CCCCC2,-24.4%,-1.5%,44.7µM*,3.7%,-11.9%,50.1µM*
CCc1noc2nc(C)n(CC(=O)O)c(=O)c12,-7.9%,x,-2.7%[59 µM],-6.4%,37.6%,x
COc1ccc2c(CNCCc3ccccc3OC)c(C(=O)O)n(Cc3ccc(F)cc3Cl)c2c1,u,x,u,u,-1.5%,x
CC(C)(C)c1ccc(OCC(=O)NCCN2CCCC2)cc1,-1.9%,x,0.9%[12.7 µM],-3.5%,18.1%,u
CCS(=O)(=O)N1CCN(C(=O)c2cc(OC)cc(OC)c2)CC1,4.7%,x,0.7%[12.7 µM],-4.7%,19.6%,3.8%
CN(C)c1ccc(C=Nc2ccccc2)cc1,-9.8%,31.3%,23.5%[59 µM],49.5%[57.1 µM],13.4%,14.2%
COc1cccc(Nc2ncc3nc(-c4ccccc4)c(=O)n(C)c3n2)c1,x,x,-4.4%[0.501 µM],x,x,5.5%
FC(F)(F)c1cccc(NC(=S)NCc2ccccn2)c1,-18.5%,2.6%,-18.2%[59 µM],-6.7%,27.2%,-7.1%
C=CCNC(=S)N/N=C(\C)c1cccc(OC)c1,-30.2%,-11.5%,28.5%[59 µM],-33.7%,-4.8%,5.2%
CC(C(=O)N1c2ccccc2CC1C)N1CCN(S(=O)(=O)c2ccccc2F)CC1 (configuration not stated),3.55µM*,-3.9%,u,28.2µM*,u,x
NCCNCCNCCN,-33.1%,u,3.0%,u,44.8%,16.8%
CCc1ccc(Nc2n[n+](-c3ccccc3)c(-c3ccc(OC)c(Br)c3)s2)cc1,-33.1%,-8.1%,35.5µM*,u,19.4%,-6.0%
Cc1cccc(Nc2nc(-c3sc(C)nc3C)cs2)c1,u,-7.7%,u,u,u,-19.6%
CN(Cc1cc(Br)cc(Br)c1N)C1CCCCC1,x,x,-47.0%[2.33 µM],x,x,2.9%
SMILES,JMJD2A Tudor,L3MBTL1 inh,G9a inh,BAZ2B block,HP1b chromo inh,Sfp inh
O=[N+]([O-])c1cc(Br)cc(C=Nc2ccc3c(c2)OCO3)c1O,u,-10.2%,44.7µM*,44.7µM*,-13.0%,u
CC1=C(c2ccc(C)cc2)S(=O)(=O)NC1=NCCCN1CCN(c2ccccc2F)CC1,-5.6%,x,-33.1%[59 µM],2.5%,44.6%,x
COc1cccc(C(=O)N2CCCC(Nc3ccc(C)c(C)c3)C2)c1 (configuration not stated),u,x,22.4µM*,u,4.6%,0.7%
Cc1ccc2nc(-c3ccncc3)[nH]c2c1,-5.5%,-0.3%,-7.3%,u,40.7%,5.4%
Cc1nn(-c2ccc(N3CCCCC3)nn2)c(C)c1CCC(=O)NCc1ccc(OC(C)C)cc1,-18.7%,x,1.2%[59 µM],-12.8%,30.4%,x
COc1cccc(NC(=O)CSc2nccn2-c2cccc(OC)c2)c1,u,-10.1%,39.8µM*,u,-25.1%,12.5%
Cc1nn(CC(=O)N2CCN(C34CC5CC(CC(C5)C3)C4)CC2)c(C)c1[N+](=O)[O-],4.9%,x,25.1µM*,0.5%,32.8%,20.4%
CNC(=O)C1CC(=O)N(CCc2ccccc2)C(=Nc2ccc(OC)cc2)S1 (configuration not stated),-10.7%,-7.2%,-1.9%,-22.9%,12.4%,-2.9%
CC(c1ccccc1)N1CCn2c(nc3cc(NC(=O)c4cccs4)ccc32)C1 (configuration not stated),-13.4%,x,u,-2.3%,12.1%,4.8%
Cc1ccc(-c2csc(=Nc3ccccc3)n2Cc2ccc3c(c2)OCO3)cc1,56.2µM*,x,11.2µM*,8.91µM*,u,x
COCCN1C(=O)c2oc3ccccc3c(=O)c2C1c1ccc(C(=O)OC)cc1 (configuration not stated),-7.7%,3.5%,-2.2%[59 µM],-2.3%,63.9%,-5.2%
O=C(Cn1cnc2sc(-c3ccccc3)cc2c1=O)NCc1ccccc1,-25.0%,x,u,13.7%,4.9%,3.3%
O=C(CCc1ccccc1)Nc1nnc(-c2ccccn2)o1,20µM*,-14.5%,u,50.1µM*,8.8%,-28.6%
O=C1NC2CCCCC2C(=O)N1OS(=O)(=O)c1ccccc1 (configuration not stated),u,x,x,x,50.1µM*,x
O=[N+]([O-])c1ccccc1S(=O)(=O)N1CCN(C2CCN(Cc3ccccc3)CC2)CC1,0.708µM*,x,-29.0%,-28.2%,u,-1.6%
